# In all, about 5,500 compounds went through this assay and about 2,000 (36%) were called active. Inconclusive results (about 18%) are left out. The list shows a part of the results. A number with no mark means an inactive call. No stated cut-off is given here; in the data, active means normalized growth mostly below about 0.91 (no sharp cut-off); inconclusive means no clear call, values can overlap the other calls; inactive means mostly above about 0.92.
# Test: chemical genetic growth profiling, strain panel (AID 1159580);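 further: tested at 20 µM; growth read once vehicle control cultures reached saturation at 30 °C; 1 = growth at the plate median or of vehicle wells; lower values mean less growth of the strain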
# Conditions: growth OD
# [1] = S. cerevisiae deletion strains, locus YBR021W, strain FUR4, active compounds read low
# [2] = S. cerevisiae deletion strains, locus YBR229C, strain ROT2, active compounds read low
# [3] = S. cerevisiae deletion strains, locus YCL029C, strain bik1, active compounds read low
# [4] = S. cerevisiae deletion strains, locus YDL035C, strain GPR1, active compounds read low
# [5] = S. cerevisiae deletion strains, locus YDL074C, strain BRE1, active compounds read low
# [6] = S. cerevisiae deletion strains, locus YDL101C, strain DUN1, active compounds read low
# [7] = S. cerevisiae deletion strains, locus YDL134C, strain PPH21, active compounds read low
# [8] = S. cerevisiae deletion strains, locus YDL185W, strain tfp1, active compounds read low
# [9] = S. cerevisiae deletion strains, locus YDL192W, strain arf1, active compounds read low
# [10] = S. cerevisiae deletion strains, locus YDR101C, strain arx1, active compounds read low
# [11] = S. cerevisiae deletion strains, locus YDR162C, strain NBP2, active compounds read low
# [12] = S. cerevisiae deletion strains, locus YDR318W, strain mcm21, active compounds read low
# [13] = S. cerevisiae deletion strains, locus YDR388W, active compounds read low
# [14] = S. cerevisiae deletion strains, locus YDR502C, strain sam2, active compounds read low
# [15] = S. cerevisiae deletion strains, locus YEL061C, strain CIN8, active compounds read low
# [16] = S. cerevisiae deletion strains, locus YER110C, active compounds read low
# [17] = S. cerevisiae deletion strains, locus YER155C, strain BEM2, active compounds read low
# [18] = S. cerevisiae deletion strains, locus YER167W, strain BCK2, active compounds read low
# [19] = S. cerevisiae deletion strains, locus YGL078C, strain dbp3, active compounds read low
# [20] = S. cerevisiae deletion strains, locus YGL086W, strain mad1, active compounds read low
# [21] = S. cerevisiae deletion strains, locus YGL248W, strain PDE1, active compounds read low
# [22] = S. cerevisiae deletion strains, locus YGR135W, strain pre9, active compounds read low
# [23] = S. cerevisiae deletion strains, locus YGR229C, strain SMI1, active compounds read low
# [24] = S. cerevisiae deletion strains, locus YGR252W, strain gcn5, active compounds read low
# [25] = S. cerevisiae deletion strains, locus YHR030C, strain SLT2, active compounds read low
# [26] = S. cerevisiae deletion strains, locus YHR079C, strain IRE1 (second series), active compounds read low
# [27] = S. cerevisiae deletion strains, locus YHR094C, strain hxt1, active compounds read low
# [28] = S. cerevisiae deletion strains, locus YHR129C, strain ARP1, active compounds read low
# [29] = S. cerevisiae deletion strains, locus YHR200W, strain rpn10, active compounds read low
# [30] = S. cerevisiae deletion strains, locus YIL066C, strain RNR3, active compounds read low
# [31] = S. cerevisiae deletion strains, locus YIL073C, strain SPO22, active compounds read low
# [32] = S. cerevisiae deletion strains, locus YIL125W, strain kgd1, active compounds read low
# [33] = S. cerevisiae deletion strains, locus YIR030C, strain dcg1, active compounds read low
# [34] = S. cerevisiae deletion strains, locus YJL095W, strain BCK1, active compounds read low
# [35] = S. cerevisiae deletion strains, locus YJL134W, strain LCB3, active compounds read low
# [36] = S. cerevisiae deletion strains, locus YJL168C, strain set2, active compounds read low
# [37] = S. cerevisiae deletion strains, locus YJL187C, strain SWE1 (second series), active compounds read low
# [38] = S. cerevisiae deletion strains, locus YKL009W, strain mrt4, active compounds read low
# [39] = S. cerevisiae deletion strains, locus YKL068W, active compounds read low
# [40] = S. cerevisiae deletion strains, locus YKL085W, strain MDH1 (second series), active compounds read low
# [41] = S. cerevisiae deletion strains, locus YKL085W, strain MDH1, active compounds read low
# [42] = S. cerevisiae deletion strains, locus YKR001C, strain vps1, active compounds read low
# [43] = S. cerevisiae deletion strains, locus YLR039C, strain RIC1, active compounds read low
# [44] = S. cerevisiae deletion strains, locus YLR058C, strain SHM2, active compounds read low
# [45] = S. cerevisiae deletion strains, locus YLR102C, strain apc9, active compounds read low
# [46] = S. cerevisiae deletion strains, locus YLR268W, strain sec22, active compounds read low
# [47] = S. cerevisiae deletion strains, locus YLR371W, strain rom2, active compounds read low
# [48] = S. cerevisiae deletion strains, locus YLR418C, strain cdc73, active compounds read low
# [49] = S. cerevisiae deletion strains, locus YML016C, strain PPZ1, active compounds read low
# [50] = S. cerevisiae deletion strains, locus YML032C, strain rad52, active compounds read low
# [51] = S. cerevisiae deletion strains, locus YML124C, strain tub3, active compounds read low
# [52] = S. cerevisiae deletion strains, locus YMR078C, strain ctf18, active compounds read low
# [53] = S. cerevisiae deletion strains, locus YMR223W, strain ubp8, active compounds read low
# [54] = S. cerevisiae deletion strains, locus YMR307W, strain GAS1, active compounds read low
# [55] = S. cerevisiae deletion strains, locus YNL067W, strain RPL9B, active compounds read low
# [56] = S. cerevisiae deletion strains, locus YNL233W, strain BNI4, active compounds read low
# [57] = S. cerevisiae deletion strains, locus YNL250W, strain rad50, active compounds read low
# [58] = S. cerevisiae deletion strains, locus YNL271C, strain bni1, active compounds read low
# [59] = S. cerevisiae deletion strains, locus YNL298W, strain CLA4, active compounds read low
# [60] = S. cerevisiae deletion strains, locus YNL307C, strain MCK1, active compounds read low
# [61] = S. cerevisiae deletion strains, locus YNR052C, strain pop2, active compounds read low
# [62] = S. cerevisiae deletion strains, locus YOL012C, strain htz1
# [63] = S. cerevisiae deletion strains, locus YOL147C, strain pex11, active compounds read low
# [64] = S. cerevisiae deletion strains, locus YOR061W, strain CKA2, active compounds read low
# [65] = S. cerevisiae deletion strains, locus YOR069W, strain VPS5, active compounds read low
# [66] = S. cerevisiae deletion strains, locus YOR136W, strain idh2, active compounds read low
# [67] = S. cerevisiae deletion strains, locus YOR144C, strain elg1, active compounds read low
# [68] = S. cerevisiae deletion strains, locus YOR184W, strain ser1, active compounds read low
# [69] = S. cerevisiae deletion strains, locus YOR316C, strain cot1, active compounds read low
# [70] = S. cerevisiae deletion strains, locus YPL241C, strain CIN2, active compounds read low
# [71] = S. cerevisiae deletion strains, locus YPR119W, strain clb2, active compounds read low
# [72] = S. cerevisiae deletion strains, locus YPR141C, strain kar3, active compounds read low
# [73] = S. cerevisiae deletion strains, locus YPR163C, strain tif3, active compounds read low
# [74] = S. cerevisiae deletion strains, locus YPR167C, strain met16, active compounds read low
# [75] = S. cerevisiae deletion strains, strain wtn01, active compounds read low
smiles,measurement,setting,value
C=C1C([C@]2(C)C(CC(=O)OC)[C@@](C)(COC(C)=O)OC(=O)C[C@@H]2OC(C)=O)[C@@H](OC=O)[C@H](OC(=O)C(OC(C)=O)C(C)CC)[C@@]2(C)[C@H](c3ccoc3)CC(=O)C12O (some centres undefined),normalized growth,"S. cerevisiae deletion strains, locus YAL013W, strain DEP1, active compounds read low",1.03
same,normalized growth,[1],1.03
same,normalized growth,[2],1.01
same,normalized growth,[3],1.03
same,normalized growth,[4],1.01
same,normalized growth,[5],1.04
same,normalized growth,[6],1.03
same,normalized growth,[7],1.03
same,normalized growth,[8],1.03
same,normalized growth,[9],1.03
same,normalized growth,[10],1.01
same,normalized growth,"S. cerevisiae deletion strains, locus YDR150W, strain NUM1, active compounds read low",1.03
same,normalized growth,[11],1.02
same,normalized growth,[12],1.03
same,normalized growth,[13],1.03
same,normalized growth,[14],1.04
same,normalized growth,[15],1.02
same,normalized growth,[16],1.03
same,normalized growth,[17],1.02
same,normalized growth,[18],1.01
same,normalized growth,[19],1.04
same,normalized growth,[20],1.04
same,normalized growth,[21],1.02
same,normalized growth,[22],1.03
same,normalized growth,[23],1.08
same,normalized growth,[24],1.03
same,normalized growth,[25],1.02
same,normalized growth,[26],1.03
same,normalized growth,[27],1.04
same,normalized growth,[28],1.02
same,normalized growth,[29],1.03
same,normalized growth,[30],1
same,normalized growth,[31],1.06
same,normalized growth,[32],1.02
same,normalized growth,[33],1.03
same,normalized growth,[34],1.04
same,normalized growth,[35],1.02
same,normalized growth,[36],1.03
same,normalized growth,[37],1.03
same,normalized growth,[38],0.952
same,normalized growth,[39],1.03
same,normalized growth,[40],1.16 [resistant] (active)
same,normalized growth,[41],1.16 [resistant] (active)
same,normalized growth,"S. cerevisiae deletion strains, locus YKL190W, strain CNB1, active compounds read low",1.01
same,normalized growth,[42],1.03
same,normalized growth,[43],1.09
same,normalized growth,[44],1.01
same,normalized growth,[45],1.03
same,normalized growth,[46],1.02
same,normalized growth,"S. cerevisiae deletion strains, locus YLR330W, strain CHS5, active compounds read low",1.02
same,normalized growth,[47],1.03
same,normalized growth,[48],1.07
same,normalized growth,[49],1.01
same,normalized growth,[50],1.03
same,normalized growth,[51],1.03
same,normalized growth,[52],1.03
same,normalized growth,[53],1.03
same,normalized growth,[54],1.04
same,normalized growth,[55],1.03
same,normalized growth,[56],1.03
same,normalized growth,[57],1.01
same,normalized growth,[58],1.03
same,normalized growth,[59],1.02
same,normalized growth,[60],1.02
same,normalized growth,[61],1.04
same,normalized growth,[62],1.2
same,normalized growth,[63],1.03
same,normalized growth,[64],1.02
same,normalized growth,[65],1.02
same,normalized growth,[66],1.03
same,normalized growth,[67],1.04
same,normalized growth,[68],1.02
same,normalized growth,[69],1.03
same,normalized growth,[70],1.02
same,normalized growth,[71],1.02
same,normalized growth,[72],1.02
same,normalized growth,[73],1.04
same,normalized growth,[74],1.03
same,normalized growth,[75],1.01
same,normalized growth,"S. cerevisiae strains, strain wild type, active compounds read low",1.03
C=C1C([C@]2(C)C(CC(=O)OC)[C@@](C)(COC(C)=O)OC(=O)C[C@@H]2OC(C)=O)[C@@H](OC=O)[C@H](OC(=O)C(O)C(C)CC)[C@@]2(C)[C@H](c3ccoc3)CC(=O)C12O (some centres undefined),normalized growth,[1],0.996
same,normalized growth,[2],1
same,normalized growth,[3],1.02
same,normalized growth,[4],1.01
same,normalized growth,[5],1.02
same,normalized growth,[6],1.02
same,normalized growth,[7],1.01
same,normalized growth,[8],1.01
same,normalized growth,[9],1.01
same,normalized growth,[10],1
same,normalized growth,[11],1.02
same,normalized growth,[12],1.01
same,normalized growth,[13],0.998
same,normalized growth,[14],1.01
same,normalized growth,[15],1
same,normalized growth,[16],1.01
same,normalized growth,[17],1.01
same,normalized growth,[18],1
same,normalized growth,[19],1.02
same,normalized growth,[20],1
same,normalized growth,[21],1.01
same,normalized growth,[22],1.04
same,normalized growth,[23],1.06
same,normalized growth,[24],1.03
same,normalized growth,[25],1.01
same,normalized growth,[26],1.02
same,normalized growth,[27],1.01
same,normalized growth,[28],1.01
same,normalized growth,[29],0.995
same,normalized growth,[30],1.01
same,normalized growth,[31],1.09
same,normalized growth,[32],1
same,normalized growth,[33],1.01
same,normalized growth,[34],1.04
same,normalized growth,[35],1.01
same,normalized growth,[36],1.01
same,normalized growth,[37],1.02
same,normalized growth,[38],0.994
same,normalized growth,[39],1.01
same,normalized growth,[40],0.999
same,normalized growth,[41],0.999
same,normalized growth,[42],1.02
same,normalized growth,[43],1.09
same,normalized growth,[44],1.01
same,normalized growth,[45],1.01
same,normalized growth,[46],1
same,normalized growth,"S. cerevisiae deletion strains, locus YLR342W, strain FKS1 (second series), active compounds read low",1.01
same,normalized growth,[47],1.01
same,normalized growth,[48],1.03
same,normalized growth,[49],1
same,normalized growth,[50],0.991
same,normalized growth,[51],1.01
same,normalized growth,[52],1.02
same,normalized growth,[53],1.01
same,normalized growth,[54],1.1
same,normalized growth,[55],1.02
same,normalized growth,"S. cerevisiae deletion strains, locus YNL153C, strain GIM3, active compounds read low",1.01
same,normalized growth,[56],1.03
same,normalized growth,[57],1.01
same,normalized growth,[58],1.01
same,normalized growth,[59],1.03
same,normalized growth,[60],1.01
same,normalized growth,"S. cerevisiae deletion strains, locus YNL322C, strain KRE1, active compounds read low",1.01
same,normalized growth,[61],1.01
same,normalized growth,"S. cerevisiae deletion strains, locus YOL006C, strain TOP1, active compounds read low",1.04
same,normalized growth,[62],0.797
same,normalized growth,[63],1.01
same,normalized growth,[64],1
same,normalized growth,[65],1.01
same,normalized growth,[66],1
same,normalized growth,[67],1
same,normalized growth,[68],1.01
same,normalized growth,[69],1.01
same,normalized growth,[70],1.01
same,normalized growth,[71],1.01
same,normalized growth,[72],1.02
same,normalized growth,[73],1.01
same,normalized growth,[74],1.01
same,normalized growth,[75],0.997
